Bioassay records deposited in PubChem by National Center for Advancing Translational Sciences (NCATS).
SARS PLP yeast = blocks SARS-CoV papain-like protease in a yeast assay; S. cerevisiae expressing SARS-CoV PLpro, growth rescue; actives 0.19% (n = 330,000); AID 485353; Potency, µM (doses to about 32.9 µM), inactives show at the highest dose activity, positive = growth rescue, actives largely listed as activators; calls by dose curve; note: 0% is about no effect; nearly all actives have a fitted effect of over 55% in size
Pf growth 96h = P. falciparum growth inhibition at 96 hours; P. falciparum luciferase reporter growth, 96 h; actives 6.9% (n = 320,000); Potency, µM (top dose mostly 28.7 µM), inactives show at the highest dose activity change, negative = inhibition, most hits filed as inhibitors; note: % is set by controls: 0 for no effect and ±100 for the full control effect
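Parasite growth measured via integrated firefly luciferase reporter in P. falciparum. Infected erythrocytes at 2% hematocrit, 0.05% parasitemia final were treated 96 hours at 37 C under 5% CO2, and luminescence was read.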
Pf growth 48h = inhibits P. falciparum growth in the first generation, 48 h; P. falciparum luciferase growth in erythrocytes, 48 h; actives 5.9% (n = 310,000); Potency, µM (titrated, usually from 28.7 µM), without a hit: at the top dose activity change, negative = inhibition, actives largely listed as inhibitors; note: % is set by controls: 0 for no effect and ±100 for the full control effect
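A one-generation exposure of luciferase-tagged malaria parasites in RPMI 1640/Albumax erythrocyte culture, 37 C and 5% CO2. Inhibition is inferred from decreased luminescence after adding detection reagent.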
Sm TGR inh = inhibitors of Schistosoma mansoni thioredoxin glutathione reductase | actives 3% (n = 360,000) | Potency, µM (series often up to 114 µM), for inactives: top-dose activity change, negative = inhibition, most hits filed as inhibitors | purified TGR, DTNB reduction, TNB absorbance 405 nm | Q962Y6 | AID 485364; note: % is set by controls: 0 for no effect and ±100 for the full control effect; nearly all actives have a fitted effect of over 60% in size
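Kinetic colorimetric format: TGR-catalysed, NADPH-driven DTNB reduction monitored via TNB absorbance. Enzyme dispensed at 20 nM; compound exposure 15 min at room temperature before reaction start.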
Active calls of the source: *; [ ] = remark or other dose. Compounds with a hit are over-represented: about 12% of the library has one in this group of screens. Unless noted, calls come from the whole dose curve; as a rule, active = well fitted curve in the direction sought with a large enough effect; inconclusive = small, poorly fitted or top-dose-only effect, or another doubt; inactive = no such curve, though single readings can be large; an effect the other way counts as inactive or inconclusive. Potency is the fitted concentration of half-maximal effect.

Cc1[nH]c(C)c(S(=O)(=O)N2c3ccccc3CC2C)c1C(=O)N1CCCCC1 (stereo unspecified) was read as SARS PLP yeast 1%, Pf growth 96h 15µM*, Pf growth 48h -11% and Sm TGR inh -3%.
For CCc1sc(C(=O)NCc2ccco2)cc1C the results were SARS PLP yeast -11%, Pf growth 96h 15%, Pf growth 48h -2% and Sm TGR inh -1%.
For OC1(c2ccccc2)CCN(Cc2ccccc2)C2CCCCC21 (stereo unspecified) the results were SARS PLP yeast -15%, Pf growth 96h 62%, Pf growth 48h 10µM* and Sm TGR inh 1%.
For C(=N\Nc1nc2ccccc2[nH]1)/c1c[nH]c2ccccc12 the results were SARS PLP yeast 17%, Pf growth 96h 26%, Pf growth 48h 0.66µM* and Sm TGR inh 1%.
For Cc1nn(-c2ccccc2)c(N2CCCC2)c1/C=N/NC(=S)Nc1cc(C(F)(F)F)ccc1Cl the results were SARS PLP yeast 5%, Pf growth 96h 4.1µM*, Pf growth 48h 12µM* and Sm TGR inh -6%.
Cc1cc(C)cc(C(=O)NCC(=O)OCC(=O)NC2CC2)c1 was read as SARS PLP yeast -3%.
Cc1ccc(C(=O)Nc2ccc(F)cc2)cc1NC1=NC2CS(=O)(=O)CC2S1 (stereo unspecified) was read as SARS PLP yeast 2%, Pf growth 96h 9.3µM*, Pf growth 48h 2% and Sm TGR inh -1%.
For COC(=O)c1nc(NC(=O)C(C)(C)C)n[nH]1 the results were SARS PLP yeast 3%, Pf growth 48h 2% and Sm TGR inh 32µM*.
Cc1ccc(CS(=O)(=O)c2ccc(C(=O)N3CCCCC3)cc2[N+](=O)[O-])cc1 was read as SARS PLP yeast 0%, Pf growth 96h inconclusive, Pf growth 48h inconclusive and Sm TGR inh 18µM*.
CCN1CCN(C(=O)c2cc(=O)c3cc(C)ccc3o2)CC1 was read as SARS PLP yeast 2%, Pf growth 96h 0%, Pf growth 48h -4% and Sm TGR inh 0%.
Screening Cc1ccc(N(CC(O)Cn2c3ccccc3c3ccccc32)S(C)(=O)=O)cc1 (stereo unspecified) returned SARS PLP yeast -1%, Pf growth 96h inconclusive and Sm TGR inh -10%.
For Cc1ccc(S(=O)(=O)Nc2cc(C(=O)NCCN(C)C)ccc2N2CCCC2)cc1 the results were SARS PLP yeast 2%, Pf growth 96h 8.3µM*, Pf growth 48h -3% and Sm TGR inh -20%.
`CCOc1ccc(NC(=O)CN(C)C(=O)CCNC(=O)c2ccco2)cc1OCC` gave SARS PLP yeast 8%, Pf growth 96h -1%, Pf growth 48h -21% and Sm TGR inh -1%.
COc1ccccc1-c1c(C)nn2c(N3CCN(c4ccc(Cl)cc4)CC3)cc(C)nc12 was read as Sm TGR inh 3%.
Screening CC(=O)Nc1sc2c(c1CN1CCN(c3ccc(F)cc3)CC1)CCCC2 returned SARS PLP yeast -5%, Pf growth 96h 9.3µM* and Sm TGR inh -2%.
`COc1ccc(-c2ocnc2C(=O)N2CCN(C(c3ccccc3)c3ccccc3)CC2)cc1` gave SARS PLP yeast -13%, Pf growth 96h -3%, Pf growth 48h 8.3µM* and Sm TGR inh -24%.
`COC(=O)c1c(C)oc(C)c1S(=O)(=O)NC(C)(C)C` gave SARS PLP yeast 0%, Pf growth 96h -1%, Pf growth 48h 30% and Sm TGR inh 25µM*.
`O=C(CS(=O)(=O)c1cccc2nsnc12)N1CCN(c2cccc(C(F)(F)F)c2)CC1` gave Sm TGR inh 5%.
`CC1(C)CC(=O)C(C=NCCN2CCN(C(=O)Cc3ccc(Cl)cc3)CC2)=C(O)C1` gave SARS PLP yeast 6%, Pf growth 96h -14%, Pf growth 48h 54% and Sm TGR inh inconclusive.
`COc1ccc(S(=O)(=O)N2CCN(C(=O)c3c(C)nn(-c4ccccc4)c3C)CC2)cc1` gave SARS PLP yeast 4%, Pf growth 96h 8.3µM*, Pf growth 48h 10µM* and Sm TGR inh -1%.
Screening COc1ccc(N/C(=C(/C(Cl)=C(Cl)Cl)[N+](=O)[O-])n2nnc3ccccc32)cc1OC returned SARS PLP yeast 15%, Pf growth 96h 15µM* and Sm TGR inh 22µM*.
For CCC1=C(c2ccc(C)cc2)S(=O)(=O)N=C1N1CCC(C(=O)NCc2ccc(N(C)C)cc2)CC1 the results were Sm TGR inh -75%.
Screening O=C(Nc1ccc(F)c(F)c1)c1ccc2c(c1)OCO2 returned SARS PLP yeast -10%, Pf growth 96h 2.3µM*, Pf growth 48h 168% and Sm TGR inh -2%.
Screening Cc1ccccc1N1CCN(C2=NC(=O)/C(=C\c3cccs3)S2)CC1 returned SARS PLP yeast -37%, Pf growth 96h 10µM*, Pf growth 48h inconclusive and Sm TGR inh 4%.
`COc1ccc(-c2nc3ccccc3c(=O)n2CCOc2cccc(C)c2C)cc1` gave SARS PLP yeast -4%, Pf growth 96h -19%, Pf growth 48h 6% and Sm TGR inh 1%.
Screening Cc1nc(-c2cccnc2)sc1C(=O)Nc1cccc(C(F)(F)F)c1 returned SARS PLP yeast -14%, Pf growth 96h 12µM*, Pf growth 48h inconclusive and Sm TGR inh -2%.
For Clc1ccc(CN2CCC(CNc3ncnc4onc(-c5ccc(Cl)cc5)c34)CC2)cc1 the results were Sm TGR inh 0%.
For Cc1sc(NC(=O)Cc2ccc3c(c2)OCO3)nc1-c1ccc2c(c1)CCN2C(=O)c1ccc(F)cc1 the results were SARS PLP yeast 29%, Pf growth 96h 5%, Pf growth 48h 9.3µM* and Sm TGR inh -18%.
Screening COC(=O)CCCC(=O)N1CCC(CO)(CCc2ccccc2)CC1 returned Pf growth 96h inconclusive, Pf growth 48h 3% and Sm TGR inh 0%.
`CC1c2cccn2CCN1S(=O)(=O)c1ccccc1` (stereo unspecified) gave SARS PLP yeast -2%, Pf growth 96h -24%, Pf growth 48h -18% and Sm TGR inh 40µM*.
Screening CCCCCCCCCCCCCCCCOP(=O)([O-])OCC[N+](C)(C)C returned Pf growth 96h 7.6µM* and Pf growth 48h inconclusive.
CN(C)C1CCN(C(=O)c2cccc(OC3CCN(S(=O)(=O)N(C)C)CC3)c2)C1 (stereo unspecified) was read as SARS PLP yeast 1%, Pf growth 96h inconclusive, Pf growth 48h 4% and Sm TGR inh inconclusive.
`CCN1C(=O)[C@@H]2[C@@H](c3ccc(-c4ccc5c(c4)OCO5)c(OC)c3)N3CCC[C@@]3(C(=O)OC)[C@@H]2C1=O` gave SARS PLP yeast 1%, Pf growth 96h inconclusive, Pf growth 48h inconclusive and Sm TGR inh -23%.
`Cc1ccccc1NC(=O)CSc1nc(=O)n(CCN2CCOCC2)c2c1CCC2` gave Sm TGR inh 53%.
